In ChEMBL document CHEMBL1157539, “Thousands of chemical starting points for antimalarial lead identification” (Nature, 2010):

Tests used:
Assay type in all cases: functional
Plasmodium falciparum [1] = assay: GSK_TCMDC: Inhibition of Plasmodium falciparum 3D7 in whole red blood cells, using parasite LDH activity as an index of growth. Test compounds present at 2uM
Plasmodium falciparum [2] = assay: GSK_TCMDC: Inhibition of Plasmodium falciparum Dd2 in whole red blood cells, using parasite LDH activity as an index of growth. Test compounds present at 2uM
HepG2 = assay: GSK_TCMDC: Percent inhibition of human HepG2 cell line. Test compounds present at 10uM.

Structure (SMILES)	Inhibition (Plasmodium falciparum [1]) [%]	Inhibition (Plasmodium falciparum [2]) [%]	Inhibition (HepG2) [%]
CC(=O)N/N=C/[C@H](CCc1ccccc1)NC(=O)[C@H](CC(C)C)NC(=O)c1ccc(F)cc1	95	86	2
CCCCCCN1CCN(Cc2cccc(NC(=O)c3ccc(Cl)c(Cl)c3)c2)CC1.O=C(O)C(F)(F)F	85	51	31
Cn1nc(-c2ccc(NC(=O)Nc3cc(C(F)(F)F)ccc3F)c(F)c2)c2cnc(NCCCN3CCOCC3)nc21.O=C(O)C(F)(F)F	100	62	31
COc1cccc(C=NNc2cc(C)nc3c(OC)cccc23)c1	99	58	6
N#Cc1ccc(N[C@@H](CC2CCCCC2)C(=O)NCc2cc(F)c(F)cc2F)c2ccccc12.O=C(O)C(F)(F)F	94	39	12
Cl.Oc1ccc(-c2cc(COc3ccccc3C(F)(F)F)c(C3=CCNCC3)cc2COc2ccccc2C(F)(F)F)cc1	100	62	18
CC(=O)Nc1cccc(C(=O)Nc2cccc(-c3ccc(-c4nc5cccc(C)c5[nH]4)s3)c2)c1	99	26	75
CS(=O)(=O)N1CC2(CCN(CCC(NC(=O)/C=C/c3ccccc3)c3ccc(Cl)c(Cl)c3)CC2)c2ccccc21 (stereo unspecified)	97	55	18
CCn1c(-c2ccccc2)cc2nnc3ccccc3c21	92	87	34
CC(C)CNCc1cccc(-c2ccc(CNC3CCN(Cc4ccccc4)CC3)cc2)c1.O=C(O)C(F)(F)F	100	99	44
COc1ccc(CN(C)CCOc2ccc(NC(=O)c3cccc4c(=O)cc(-c5ccccc5)[nH]c34)cc2)cc1OC	98	44	13
COc1cc(NC(=O)CCCN2CCN(c3cccc(Cl)c3Cl)CC2)ccc1N1CCN(C(C)C)CC1.Cl	99	59	31
O=C(NCCN1CCCCC1)c1ccc(CNC(=O)c2ccc(O)c(-c3cccc(C(F)(F)F)c3)c2)cc1	94	47	3
COc1ccc(C=NN=c2cc(C)[nH]c3ccccc23)c2ccccc12	99	69	26
COC(=O)c1ccc2nc(-c3cc(-c4cccc(-c5ccccc5)c4)cnc3N)[nH]c2c1	100	61	25
NC(=O)Nc1ccc2c(Nc3ccc(OCc4ccccc4)cc3)ncnc2c1	84	20	0
CCNc1cc(C(=O)N[C@@H](Cc2ccccc2)[C@H](O)CN[C@H](C)C(C)(C)C)cc(N2CCCCS2(=O)=O)c1.Cl	95	41	4
Cc1ccc(-c2noc(=O)n2CC(=O)Nc2ccccc2-c2ccccc2)cc1	100	86	0
CCCCCCCCCN1CC[C@@H](CCCc2ccnc3ccc(O)cc23)[C@@H](CC)C1.O=C(O)C(=O)O	83	59	58
CN1CCN(c2cccc(-c3nnc(-c4ccc(OCC(=O)NCc5cccc(C(F)(F)F)c5)c([N+](=O)[O-])c4)o3)c2)CC1	90	72	25
Cc1ccc(NC(=O)c2ccc3nccnc3c2)cc1OC1CCN(Cc2ccc(F)cc2)CC1.O=C(O)C(F)(F)F	87	24	16
COc1ccc2nccc([C@@H](O)CN3CCC(NC(=O)Cc4ccc(Br)c5ccccc45)CC3)c2c1	98	40	10
CCc1ccc(C2CCN(CCCCNC(=O)c3ccc(-c4ccc(C#N)cc4)cc3)CC2)c(OCCO)c1.Cl	94	61	24
CC(C)(C)CNc1noc(-c2sccc2Br)n1	82	71	4
CN1CCN(c2ccnc3ccc(NC(=O)Nc4ccc5c(c4)CCC5=O)cc23)CC1	100	67	8
Cc1cccc2nc(-c3ccc(-c4cccc(NC(=O)C(=O)c5cccn5C)c4)cc3)[nH]c12	98	17	30
Clc1ccc2c(NN=Cc3ccco3)ccnc2c1	100	96	3
